# Measurements from the OligoGym collection.
# Biological target: TAF3
# Test: pooled miR-30 sensor sort-seq; sequence = guide strand
# Conditions: shRNA
# Note: reference of the scale not given here.
row,Sequence,sensor-assay potency score (higher = more potent)
1,TTGTCCTTCTTCTTGTTCGCAC,0.171
2,TTTGGGAGTAGTACACTCCGGG,0.0818
3,TTTCACTTTATCCTTCTCCTTA,0.0178

# Biological target: TAF4
# Test: as above
# Conditions: shRNA
row,Sequence,sensor-assay potency score (higher = more potent)
1,ATTAATGTCATCATCGTCCCGA,0.127
2,TTAACTGTTCTGGATCTTCTTG,-0.704
3,TTACCTATTTCTAATATTCTTC,-0.515
4,TACATCTGGATGTAATTCCGTT,-0.473
5,TAACTGTTCTGGATCTTCTTGT,0.732
6,TTTGTCGCGTGAACTGTCTGGG,0.638
7,TACATAACTTACTACATCTGGA,-0.0503
8,TAGACATACACCTACATAGTAA,-0.674
9,TATTTTTCTGTGCAGCAGCTGC,-0.881
10,TATTCTTGCACTTTCTTCTGAC,0.569
11,TTAAGTTCTCGGTATAACCTGC,0.0759
12,TTAATGTCATCATCGTCCCGAA,-0.403

# Biological target: TAF5
# Test: as above
# Conditions: shRNA
row,Sequence,sensor-assay potency score (higher = more potent)
1,TATCTGTTGCTTACTACGCGGC,-0.346
2,TTGAATCTGCAAAACCTCCAGC,0.0484
3,TAAGACTAGATAATACTCGTAG,0.809
4,TTGATTGTAGACTAGCTCCAAG,-0.676
5,TAAGTGAACAGACTGTATCAGT,-0.556
6,TATCTGAATCTTTCAACTCAGG,-1.06
7,TTATCTTATCCAACTTATCTGA,-0.244
8,TAATACTCGTAGGTCATCCTGG,0.422
9,TTGTTTGACACTACGAAGCTTT,0.143
10,TAATCGAACTGTATTATCCATT,-0.885
11,TATCTTATCCAACTTATCTGAA,-0.846
12,TAGTATTCTTCATACATTGTGG,-0.781

# Biological target: TARBP2
# Test: as above
# Conditions: shRNA
row,Sequence,sensor-assay potency score (higher = more potent)
1,TCCTGCAGAAGGCTGATCGGGG,-1.33
2,TTCTCTCCTACTGAATTTCGTA,-0.854
3,TTTCTGCACCACCAGCTCCTGC,-1.56
4,TTTGAGAAGGTCGTACACAGGC,-0.0476
5,TTTCGTAGAGAATCCCAGGTGC,0.652
6,TTGCAGAGCCATGACACACAGT,-0.909
7,TAGGACTACAGATGGAACTGGG,0.0896
8,TTTCGAAGACCATCCAGGCGGG,-0.916
9,TATTCTGGTCCCATACTCCTGC,0.18
10,TCGTACACAGGCGTCTTCCCTA,-0.68
11,TGCTGCAGCAGTAAAAACCGGA,-0.386
12,TGAATTTCGTAGAGAATCCCAG,-0.515
